Assay results as given in PubChem BioAssay (Tox21).
The source made the active and inactive calls. Entries that show only a call come without a potency. Unless noted, calls follow the shape of the dose curve; as a rule, active = well fitted curve in the direction sought with a large enough effect in the repeat runs; inconclusive = weak or mixed curves; inactive = no such curve, though single readings can be large; an effect the other way counts as inactive or inconclusive.

Legend:
[1] = qHTS assay to test for compound auto fluorescence at 535 nm (green) in HepG2 cells (AID 720675)
[2] = qHTS assay to test for compound auto fluorescence at 535 nm (green) in HEK293 cells (AID 720680)
[3] = qHTS assay to test for compound auto fluorescence at 590 nm (red) in HEK293 cell free culture (AID 720683)
Procedure, shortened: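 Cell-free wells of DMEM with 10% FBS received compound, and intrinsic fluorescence was read at excitation/emission 540/590 nm. Values expressed as equivalence to Rose Bengal sodium.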

[4] = qHTS assay to test for compound auto fluorescence at 590 nm (red) in HepG2 cell free culture (AID 720684)
Procedure, shortened: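 Compound was pinned into wells holding MEM with 10% FBS and no cells, and red fluorescence was read at Ex/Em 540/590 nm. Signal is expressed as auto fluorescence equivalency relative to Rose Bengal sodium.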

[5] = qHTS assay to test for compound auto fluorescence at 460 nm (blue) in HepG2 cell free culture (AID 720685)
Procedure, shortened: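 Compound (23 nL) or DMSO pinned into cell-free MEM with 10% FBS; blue fluorescence read at 405/460 nm excitation/emission, expressed as auto-fluorescence equivalency to triamterene.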

[6] = qHTS assay to test for compound auto fluorescence at 535 nm (green) in HepG2 cell free culture (AID 720686)
[7] = qHTS assay to test for compound auto fluorescence at 460 nm (blue) in HepG2 cells (AID 720687)
Procedure, shortened: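 HepG2 cells in MEM with 10% FBS, attached overnight at 37 C, were exposed to compound or DMSO for 1 hr at 37 C, 5% CO2. Blue fluorescence was read at 405/460 nm, with triamterene as reference fluorophore.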

[8] = biological target: Glucocorticoid receptor (Homo sapiens) (UniProt P04150); assay: qHTS assay to identify small molecule agonists of the glucocorticoid receptor (GR) signaling pathway (AID 720691; active = well fitted activation curve with a large enough effect in the signal ratio in the repeat runs, not every such curve was filed as active; inconclusive = weak or mixed curves, or effect the other way; inactive = no such curve, though single readings can be large or run the other way; the % refers to the signal ratio)
Glucocorticoid receptor (Homo sapiens), sequence (P04150 whole entry, looked up): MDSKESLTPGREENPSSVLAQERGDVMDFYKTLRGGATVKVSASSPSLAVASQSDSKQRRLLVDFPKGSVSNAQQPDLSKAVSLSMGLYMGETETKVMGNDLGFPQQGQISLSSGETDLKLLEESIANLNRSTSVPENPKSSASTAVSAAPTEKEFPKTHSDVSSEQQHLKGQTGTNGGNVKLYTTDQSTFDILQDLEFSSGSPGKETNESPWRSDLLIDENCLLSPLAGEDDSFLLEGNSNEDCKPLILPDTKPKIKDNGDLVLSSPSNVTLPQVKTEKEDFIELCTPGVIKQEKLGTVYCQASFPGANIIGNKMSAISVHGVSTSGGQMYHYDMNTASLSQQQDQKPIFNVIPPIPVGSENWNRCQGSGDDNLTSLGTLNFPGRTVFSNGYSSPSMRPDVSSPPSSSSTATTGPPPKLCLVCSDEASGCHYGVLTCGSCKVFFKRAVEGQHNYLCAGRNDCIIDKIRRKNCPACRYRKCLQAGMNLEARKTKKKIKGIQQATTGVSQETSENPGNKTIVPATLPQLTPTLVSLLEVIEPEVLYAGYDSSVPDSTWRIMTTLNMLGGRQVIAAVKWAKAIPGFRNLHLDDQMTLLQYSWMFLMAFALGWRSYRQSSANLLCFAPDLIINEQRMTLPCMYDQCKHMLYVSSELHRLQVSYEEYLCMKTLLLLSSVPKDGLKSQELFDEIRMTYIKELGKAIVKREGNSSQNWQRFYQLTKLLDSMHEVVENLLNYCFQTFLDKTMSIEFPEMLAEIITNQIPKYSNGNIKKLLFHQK
Procedure, shortened: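 GR-bla HeLa cells (beta-lactamase reporter under glucocorticoid response element) were plated 4 h at 37 C/5% CO2, given compounds in DMSO, and incubated 18 h at 37 C. LiveBLAzer B/G FRET substrate was added for 2 h at room temperature, then fluorescence intensity read.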

[9] = qHTS assay for identifying genotoxic compounds that show differential cytotoxicity against isogenic chicken DT40 cell lines with known DNA damage response pathways - wild type cell line (AID 743012); also: nearly all actives have a fitted effect of over 60% in size; also: potency is read from the fitted curve at half-maximal effect
Procedure, shortened: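 Parental DNA repair-proficient DT40 cells, 300 per well, were pre-incubated ~0.5 h at 37 C/5% CO2, pin-dosed with compounds in DMSO, then incubated 40 h. Viability was read as CellTiter-Glo luminescence after 30 min at room temperature.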

[10] = qHTS assay for identifying genotoxic compounds that show differential cytotoxicity against isogenic chicken DT40 cell lines with known DNA damage response pathways - Rad54/Ku70 mutant cell line (AID 743015); also: nearly all actives have a fitted effect of over 60% in size; also: potency is read from the fitted curve at half-maximal effect
[11] = qHTS assay to identify small molecule antagonists of the androgen receptor (AR) signaling pathway - cell viability counter screen (AID 743033; also: nearly all actives have a fitted effect of over 45% in size; also: potency is read from the fitted curve at half-maximal effect)
[12] = qHTS assay to identify small molecule antagonists of the thyroid receptor (TR) signaling pathway - cell viability counter screen (AID 743064); also: nearly all actives have a fitted effect of over 50% in size; also: potency is read from the fitted curve at half-maximal effect
Procedure, shortened: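 GH3.TRE-Luc rat pituitary cells dosed after 4 hr plating, co-stimulated with T3 at 1 nM final, incubated 23.5 h at 37 C. Viability measured in the same wells by CellTiter-Fluor fluorescence after 30 min further at 37 C.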

[13] = qHTS assay to identify small molecule antagonists of the thyroid receptor (TR) signaling pathway (AID 743065); also: nearly all actives have a fitted effect of over 55% in size; also: potency is read from the fitted curve at half-maximal effect
Procedure, shortened: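 GH3.TRE-Luc rat pituitary cells (two TREs driving luciferase) were dosed with compound, then stimulated with 1 nM T3 (final) for 23.5 h at 37 C. ONE-Glo luminescence was the read-out, with CellTiter-Fluor fluorescence as the cytotoxicity counter-screen.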

[14] = biological target: Estrogen receptor (Homo sapiens) (UniProt P03372); assay: qHTS assay to identify small molecule agonists of the estrogen receptor alpha (ER-alpha) signaling pathway (AID 743075; calls by dose curve;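 also: HEK293 GripTite cells with ER-alpha and UAS-driven beta-lactamase reporter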; also: potency is read from the fitted curve at half-maximal effect)
Estrogen receptor (Homo sapiens), sequence (P03372 whole entry, looked up): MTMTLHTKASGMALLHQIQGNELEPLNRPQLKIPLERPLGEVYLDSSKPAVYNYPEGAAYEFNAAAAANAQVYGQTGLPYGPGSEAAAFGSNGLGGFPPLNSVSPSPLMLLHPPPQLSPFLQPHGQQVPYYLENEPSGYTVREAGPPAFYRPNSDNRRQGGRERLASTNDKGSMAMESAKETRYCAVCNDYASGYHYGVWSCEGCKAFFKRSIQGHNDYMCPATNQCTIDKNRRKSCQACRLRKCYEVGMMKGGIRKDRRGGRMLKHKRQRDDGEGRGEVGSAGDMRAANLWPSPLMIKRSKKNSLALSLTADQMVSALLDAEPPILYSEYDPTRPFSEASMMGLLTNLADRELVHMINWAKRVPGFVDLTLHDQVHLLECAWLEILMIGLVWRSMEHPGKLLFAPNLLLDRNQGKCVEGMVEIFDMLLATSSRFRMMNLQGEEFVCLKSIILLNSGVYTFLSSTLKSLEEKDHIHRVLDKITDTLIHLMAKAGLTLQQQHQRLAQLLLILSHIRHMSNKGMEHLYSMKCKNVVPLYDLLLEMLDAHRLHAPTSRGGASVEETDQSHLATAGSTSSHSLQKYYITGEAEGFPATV

[15] = biological target: Estrogen receptor (Homo sapiens) (UniProt P03372); assay: qHTS assay to identify small molecule agonists of the estrogen receptor alpha (ER-alpha) signaling pathway using the BG1 cell line (AID 743079); also: nearly all actives have a fitted effect of over 20% in size; also: potency is read from the fitted curve at half-maximal effect
[16] = qHTS assay to identify small molecule antagonists of the estrogen receptor alpha (ER-alpha) signaling pathway using the BG1 cell line (AID 743080; calls by dose curve;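 also: BG1 cells stimulated with 17beta-estradiol alongside compound; series mostly up to about 70 µM; nearly all actives have a fitted effect of over 25% in size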)
Procedure, shortened: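 Readout is ONE-Glo luminescence, taken 30 min at room temperature after reagent addition, preceded by a CellTiter-Fluor viability read; BG1-Luc-4E2 cells had received compound and 17beta-estradiol for 21.5 h at 37 C.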

[17] = biological target: Aryl hydrocarbon receptor (Homo sapiens) (UniProt P35869); assay: qHTS assay to identify small molecule that activate the aryl hydrocarbon receptor (AhR) signaling pathway (AID 743085);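 also: HG2L7.5c1 human HepG2 liver cells with stably integrated DRE-driven firefly reporter; series mostly up to about 70 µM; nearly all actives have a fitted effect of over 15% in size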
Aryl hydrocarbon receptor (Homo sapiens), sequence (P35869 whole entry, looked up): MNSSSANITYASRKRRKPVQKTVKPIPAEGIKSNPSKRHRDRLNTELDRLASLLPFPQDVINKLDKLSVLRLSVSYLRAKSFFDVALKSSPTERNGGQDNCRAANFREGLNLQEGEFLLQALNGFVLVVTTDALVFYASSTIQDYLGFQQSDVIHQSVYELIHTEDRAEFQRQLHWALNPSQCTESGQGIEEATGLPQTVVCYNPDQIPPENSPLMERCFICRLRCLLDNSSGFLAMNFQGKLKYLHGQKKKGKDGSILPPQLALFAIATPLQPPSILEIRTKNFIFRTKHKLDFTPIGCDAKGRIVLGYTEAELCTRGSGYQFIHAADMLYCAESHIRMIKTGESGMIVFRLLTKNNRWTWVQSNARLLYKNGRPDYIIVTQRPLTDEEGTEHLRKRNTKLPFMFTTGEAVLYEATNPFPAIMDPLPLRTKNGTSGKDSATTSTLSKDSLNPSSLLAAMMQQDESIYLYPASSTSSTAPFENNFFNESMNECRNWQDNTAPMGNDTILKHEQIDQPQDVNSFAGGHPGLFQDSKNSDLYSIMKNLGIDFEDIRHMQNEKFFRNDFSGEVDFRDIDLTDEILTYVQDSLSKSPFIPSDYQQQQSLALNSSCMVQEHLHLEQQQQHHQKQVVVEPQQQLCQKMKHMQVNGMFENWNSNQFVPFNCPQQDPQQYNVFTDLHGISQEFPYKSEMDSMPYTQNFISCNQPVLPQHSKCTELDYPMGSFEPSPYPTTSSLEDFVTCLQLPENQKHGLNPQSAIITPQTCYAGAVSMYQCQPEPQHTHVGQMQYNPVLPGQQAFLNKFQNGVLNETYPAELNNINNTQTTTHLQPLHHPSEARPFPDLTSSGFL
Procedure, shortened: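 HepG2 cells stably carrying a 20-DRE firefly luciferase reporter (HG2L7.5c1) treated with compound for 24 hr at 37C. Luciferase read by ONE-Glo luminescence, with CellTiter-Fluor viability read first.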

[18] = biological target: Peroxisome proliferator-activated receptor gamma (Homo sapiens) (UniProt P37231); assay: qHTS assay to identify small molecule agonists of the peroxisome proliferator-activated receptor gamma (PPARg) signaling pathway (AID 743094; active = well fitted activation curve with a large enough effect in the signal ratio in the repeat runs, not every such curve was filed as active; inconclusive = weak or mixed curves, or effect the other way; inactive = no such curve, though single readings can be large or run the other way; the % refers to the signal ratio)
Peroxisome proliferator-activated receptor gamma (Homo sapiens), sequence (P37231 whole entry, looked up): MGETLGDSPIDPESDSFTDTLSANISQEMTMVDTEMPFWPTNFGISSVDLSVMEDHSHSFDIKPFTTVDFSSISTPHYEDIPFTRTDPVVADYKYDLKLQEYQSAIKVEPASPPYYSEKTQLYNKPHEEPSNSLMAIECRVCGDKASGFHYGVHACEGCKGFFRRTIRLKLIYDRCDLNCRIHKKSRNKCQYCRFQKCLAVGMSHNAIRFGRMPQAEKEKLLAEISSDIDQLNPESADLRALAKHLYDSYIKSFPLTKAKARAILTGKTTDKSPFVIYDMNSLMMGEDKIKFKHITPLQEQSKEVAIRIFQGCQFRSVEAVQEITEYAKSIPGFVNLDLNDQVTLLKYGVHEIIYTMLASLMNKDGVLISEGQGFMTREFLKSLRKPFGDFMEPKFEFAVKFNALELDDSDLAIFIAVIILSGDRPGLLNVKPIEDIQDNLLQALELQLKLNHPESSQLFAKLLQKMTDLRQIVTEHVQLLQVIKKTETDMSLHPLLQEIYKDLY
Procedure, shortened: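 GeneBLAzer PPARg UAS-bla HEK293H cells carrying a stably integrated beta-lactamase reporter were pre-incubated 5 h at 37C, then exposed to compounds in DMSO for 17 h at 37C; LiveBLAzer B/G FRET substrate was added for 1 h at room temperature and fluorescence read.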

[19] = biological target: Nuclear receptor subfamily 1 group I member 2 (Homo sapiens) (UniProt O75469); assay: Human pregnane X receptor (PXR) activation by small molecules, qHTS assay (AID 1346985); also: nearly all actives have a fitted effect of over 40% in size
Procedure, shortened: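 DPX-2 cells (HepG2 co-transfected with a PXR response element and a CYP3A4-promoter luciferase construct) were seeded at 2,000 per well, rested 5 hr at 37C, then exposed to DMSO-dissolved compounds for 24 hr. Activation was read as luciferase luminescence.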

[20] = qHTS assay for small molecule disruptors of the mitochondrial membrane potential (AID 720635); also: potency is read from the fitted curve at half-maximal effect
Procedure, shortened: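 HepG2 cells exposed to compound 1 hr at 37C, then Mito-MPS dye 30 min. Ratio read of aggregate (540/590 nm) versus monomer (490/535 nm) fluorescence.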

Compound	Potency [1]	Potency [2]	outcome [3]	outcome [4]	Potency [5]	Potency [6]	Potency [7]	Potency [8]	Potency [9]	Potency [10]	Potency [11]	Potency [12]	Potency [13]	Potency [14]	Potency [15]	Potency [16]	Potency [17]	Potency [18]	Potency [19]	Potency [20]
C[C@@H]([C@H](O)c1ccccc1)N(C)C	inactive	inactive	inactive	inactive	inactive	inactive	inactive	inactive	inactive	inactive	inactive	inactive	inactive	inactive	inactive	inactive	inactive	inactive	inactive	
CN[C@H]1C[C@@H](N)[C@H](O)[C@@H](O[C@@H]2O[C@H](CO)[C@H](O)[C@@H]3OC4(O[C@H]23)O[C@H](C(N)CO)[C@H](O)[C@H](O)[C@H]4O)[C@@H]1O (some centres undefined)	inactive		inactive	inactive	inactive	inactive			inactive	inactive	inactive			inactive	inactive		inactive	inactive	inactive	
CN1[C@H]2CC[C@@H]1[C@@H](C(=O)O)[C@@H](OC(=O)c1ccccc1)C2	inactive		inactive		inactive	inactive	inactive		inactive	inactive	inactive	inactive	inactive	inactive	inactive	inactive	inactive	inactive	inactive	inactive
[2H]C([2H])([2H])[C@H](N)Cc1ccccc1	inactive	inactive	inactive	inactive	inactive	inactive	inactive	inactive	inactive	inactive	inactive	inactive		inactive	inactive	inactive			inactive	
CCNC(C)Cc1cccc(C(F)(F)F)c1 (centres undefined)	inactive	inactive	inactive	inactive	inactive	inactive	inactive	inactive	inactive		inactive		inactive	inactive	inactive	inactive	inactive	inactive	inactive	
O=[N+]([O-])c1cc(I)c(O)c(I)c1	inactive			inactive	inactive	inactive	inactive	inactive			inactive	26600 nM (active)					inactive		inactive	13300 nM (active)
O=c1[nH]cc(N(CCCl)CCCl)c(=O)[nH]1	inactive	inactive	inactive	inactive	inactive	inactive		inactive	inactive	inactive	inactive	inactive	inactive	inactive	inactive	inactive	inactive	inactive	inactive	
S=C(S)N1CCNCC1	inactive	inactive	inactive	inactive	inactive	inactive		inactive	inactive	inactive	inactive		inactive	inactive	inactive	inactive	inactive	inactive	inactive	inactive
C[C@H]1CC[C@]2(NC1)O[C@H]1C[C@H]3[C@@H]4CC[C@H]5C[C@@H](O[C@@H]6O[C@H](CO)[C@H](O[C@@H]7O[C@H](CO)[C@@H](O)[C@H](O[C@@H]8OC[C@@H](O)[C@H](O)[C@H]8O)[C@H]7O[C@@H]7O[C@H](CO)[C@@H](O)[C@H](O)[C@H]7O)[C@H](O)[C@H]6O)CC[C@]5(C)[C@H]4CC[C@]3(C)[C@H]1[C@@H]2C	inactive	inactive	inactive		inactive	inactive	inactive		1880 nM (active)	2370 nM (active)			2370 nM (active)	9520 nM [inconclusive] (active)			inactive		inactive	1970 nM (active)
CN=C1CN(O)C(c2ccccc2)=c2cc(Cl)ccc2=N1	inactive			inactive	inactive	inactive	inactive	inactive	inactive	inactive	inactive	inactive	inactive	inactive	inactive	inactive	inactive	inactive	inactive	
CCCCC[C@@H](O)C1C(=O)OC(C)[C@H](O)/C=C/C=C/C=C/C=C/C=C(\C)C(O)C(O)C(O)C[C@H](O)C[C@H](O)C[C@H](O)C[C@H](O)C[C@@H]1O (some centres undefined)	inactive	inactive	inactive	inactive	inactive	inactive	inactive	inactive	inactive	inactive		inactive	inactive	inactive	inactive	inactive	inactive		inactive	inactive
CC(=O)O[C@H]1C[C@H](O[C@H]2[C@@H](O)C[C@H](O[C@H]3[C@@H](O)C[C@H](OC4CC[C@@]5(C)[C@H](CC[C@@H]6[C@@H]5CC[C@]5(C)[C@@H](C7=CC(=O)OC7)CC[C@]65O)C4)O[C@@H]3C)O[C@@H]2C)O[C@H](C)[C@H]1O[C@@H]1O[C@H](CO)[C@@H](O)[C@H](O)[C@H]1O (some centres undefined)	inactive	inactive	inactive	inactive		inactive	inactive	inactive		596 nM (active)	107 nM (active)		inactive	inactive			inactive		inactive	393 nM (active)
O=C(CCl)c1ccc(Oc2ccc(C(=O)CCl)cc2)cc1	inactive	inactive		inactive	inactive	inactive	inactive				inactive		inactive	inactive		inactive	inactive		inactive	inactive
CC(N)Cc1ccc(O)cc1 (centres undefined)	inactive		inactive		inactive		inactive	inactive	inactive	inactive		inactive	inactive	inactive	inactive	inactive	inactive		inactive	
C=CCN1CC[C@]23c4c5ccc(O)c4O[C@H]2[C@@H](O)C=C[C@H]3[C@H]1C5	inactive		inactive	inactive	inactive	inactive	inactive		inactive	inactive		inactive	inactive				inactive		inactive	inactive
CCCCCCCCCC(=O)O[C@H]1CC[C@H]2[C@@H]3CCC4=CC(=O)CC[C@]4(C)[C@H]3CC[C@]12C	inactive				inactive		inactive	inactive	inactive	inactive	inactive		inactive	10700 nM [inconclusive] (active)	335 nM (active)	inactive			inactive	inactive
